Measurements as given in PubChem BioAssay AID1159580 (chemical genetic matrix, 2015).
In all, about 5,500 compounds went through this assay and about 2,000 (36%) were called active. About 18% were inconclusive and are not listed. Cut-off read from the data, not from the text of the source: active = normalized growth mostly below about 0.91 (no sharp cut-off); inconclusive = no clear call, values can overlap the other calls; inactive = mostly above about 0.92. This is one part of the list.

Experiment: chemical genetic growth profiling, strain panel (AID 1159580);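 note: tested at 20 µM; growth read once vehicle control cultures reached saturation at 30 °C; 1 = growth at the plate median or of vehicle wells; lower values mean less growth of the strain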
Conditions: growth OD

Measured: normalized growth

CC[C@@]1(O)C(=O)OCc2c1cc1n(c2=O)Cc2cc3ccccc3nc2-1
active: S. cerevisiae deletion strains, locus YJR066W, strain TOR1, active compounds read low 0.665 | S. cerevisiae deletion strains, locus YKL085W, strain MDH1 (second series), active compounds read low 0.796 | S. cerevisiae deletion strains, locus YKL085W, strain MDH1, active compounds read low 0.796 | S. cerevisiae deletion strains, locus YKR001C, strain vps1, active compounds read low 0.549 | S. cerevisiae deletion strains, locus YKR026C, strain gcn3, active compounds read low 0.919 | S. cerevisiae deletion strains, locus YKR091W, strain srl3, active compounds read low 0.914 | S. cerevisiae deletion strains, locus YLL001W, strain dnm1, active compounds read low 0.831 | S. cerevisiae deletion strains, locus YLL026W, active compounds read low 0.727 | S. cerevisiae deletion strains, locus YLL041C, strain sdh2, active compounds read low 0.924 | S. cerevisiae deletion strains, locus YLR027C, strain aat2, active compounds read low 0.653 | S. cerevisiae deletion strains, locus YLR058C, strain SHM2, active compounds read low 0.881 | S. cerevisiae deletion strains, locus YLR102C, strain apc9, active compounds read low 0.913 | S. cerevisiae deletion strains, locus YLR113W, strain HOG1, active compounds read low 0.711 | S. cerevisiae deletion strains, locus YLR221C, strain rsa3, active compounds read low 0.693 | S. cerevisiae deletion strains, locus YLR258W, strain gsy2, active compounds read low 0.78 | S. cerevisiae deletion strains, locus YLR262C, strain YPT6 (second series), active compounds read low 0.484 | S. cerevisiae deletion strains, locus YLR268W, strain sec22, active compounds read low 0.63 | S. cerevisiae deletion strains, locus YLR320W, strain mms22, active compounds read low 0.108 | S. cerevisiae deletion strains, locus YLR330W, strain CHS5, active compounds read low 0.893 | S. cerevisiae deletion strains, locus YLR342W, strain FKS1 (second series), active compounds read low 0.732 | S. cerevisiae deletion strains, locus YLR342W, strain FKS1, active compounds read low 0.647 | S. cerevisiae deletion strains, locus YLR370C, strain arc18, active compounds read low 0.832 | S. cerevisiae deletion strains, locus YML032C, strain rad52, active compounds read low 0.0917 | S. cerevisiae deletion strains, locus YML120C, strain ndi1, active compounds read low 0.868 | S. cerevisiae deletion strains, locus YML124C, strain tub3, active compounds read low 0.903 | S. cerevisiae deletion strains, locus YMR058W, strain fet3, active compounds read low 0.705 | S. cerevisiae deletion strains, locus YMR078C, strain ctf18, active compounds read low 0.111 | S. cerevisiae deletion strains, locus YMR125W, strain sto1, active compounds read low 0.856 | S. cerevisiae deletion strains, locus YMR129W, active compounds read low 0.893 | S. cerevisiae deletion strains, locus YMR205C, strain PFK2, active compounds read low 0.798 | S. cerevisiae deletion strains, locus YMR223W, strain ubp8, active compounds read low 0.671 | S. cerevisiae deletion strains, locus YMR231W, strain pep5, active compounds read low 0.268 | S. cerevisiae deletion strains, locus YMR263W, strain SAP30, active compounds read low 0.847 | S. cerevisiae deletion strains, locus YMR307W, strain GAS1, active compounds read low 0.461 | S. cerevisiae deletion strains, locus YNL067W, strain RPL9B, active compounds read low 0.781 | S. cerevisiae deletion strains, locus YNL071W, strain lat1, active compounds read low 0.744 | S. cerevisiae deletion strains, locus YNL183C, strain NPR1, active compounds read low 0.643 | S. cerevisiae deletion strains, locus YNL209W, strain ssb2, active compounds read low 0.87 | S. cerevisiae deletion strains, locus YNL233W, strain BNI4, active compounds read low 0.804 | S. cerevisiae deletion strains, locus YNL248C, strain rpa49, active compounds read low 0.679 | S. cerevisiae deletion strains, locus YNL250W, strain rad50, active compounds read low 0.152 | S. cerevisiae deletion strains, locus YNL271C, strain bni1, active compounds read low 0.814 | S. cerevisiae deletion strains, locus YNL298W, strain CLA4, active compounds read low 0.74 | S. cerevisiae deletion strains, locus YNL307C, strain MCK1, active compounds read low 0.505 | S. cerevisiae deletion strains, locus YNL322C, strain KRE1 (second series), active compounds read low 0.465 | S. cerevisiae deletion strains, locus YNR052C, strain pop2, active compounds read low 0.207 | S. cerevisiae deletion strains, locus YOL147C, strain pex11, active compounds read low 0.807 | S. cerevisiae deletion strains, locus YOR001W, strain rrp6, active compounds read low 0.847 | S. cerevisiae deletion strains, locus YOR069W, strain VPS5, active compounds read low 0.883 | S. cerevisiae deletion strains, locus YOR070C, strain gyp1, active compounds read low 0.739 | S. cerevisiae deletion strains, locus YOR080W, strain dia2, active compounds read low 0.543 | S. cerevisiae deletion strains, locus YOR083W, strain WHI5, active compounds read low 0.814 | S. cerevisiae deletion strains, locus YOR106W, strain vam3, active compounds read low 0.366 | S. cerevisiae deletion strains, locus YOR136W, strain idh2, active compounds read low 0.915 | S. cerevisiae deletion strains, locus YOR144C, strain elg1, active compounds read low 0.542 | S. cerevisiae deletion strains, locus YOR184W, strain ser1, active compounds read low 0.67 | S. cerevisiae deletion strains, locus YOR231W, strain MKK1, active compounds read low 0.78 | S. cerevisiae deletion strains, locus YOR265W, strain rbl2, active compounds read low 0.796 | S. cerevisiae deletion strains, locus YOR270C, strain vph1, active compounds read low 0.576 | S. cerevisiae deletion strains, locus YOR290C, strain snf2, active compounds read low 0.746 | S. cerevisiae deletion strains, locus YPL051W, strain arl3, active compounds read low 0.828 | S. cerevisiae deletion strains, locus YPL078C, strain atp4, active compounds read low 0.868 | S. cerevisiae deletion strains, locus YPL240C, strain hsp82, active compounds read low 0.857 | S. cerevisiae deletion strains, locus YPL256C, strain CLN2, active compounds read low 0.784 | S. cerevisiae deletion strains, locus YPR119W, strain clb2, active compounds read low 0.893 | S. cerevisiae deletion strains, locus YPR141C, strain kar3, active compounds read low 0.836 | S. cerevisiae deletion strains, locus YPR163C, strain tif3, active compounds read low 0.276 | S. cerevisiae deletion strains, locus YPR167C, strain met16, active compounds read low 0.795 | S. cerevisiae deletion strains, strain wtn01, active compounds read low 0.739 | S. cerevisiae strains, strain wild type, active compounds read low 0.892
inactive: S. cerevisiae deletion strains, locus YJR075W, strain HOC1, active compounds read low 0.88 | S. cerevisiae deletion strains, locus YKL009W, strain mrt4, active compounds read low 0.936 | S. cerevisiae deletion strains, locus YKL068W, active compounds read low 0.951 | S. cerevisiae deletion strains, locus YKL160W, strain elf1, active compounds read low 0.965 | S. cerevisiae deletion strains, locus YKL190W, strain CNB1, active compounds read low 0.948 | S. cerevisiae deletion strains, locus YLR039C, strain RIC1, active compounds read low 0.692 | S. cerevisiae deletion strains, locus YLR262C, strain YPT6, active compounds read low 0.662 | S. cerevisiae deletion strains, locus YLR357W, strain rsc2, active compounds read low 1 | S. cerevisiae deletion strains, locus YLR371W, strain rom2, active compounds read low 0.929 | S. cerevisiae deletion strains, locus YLR384C, strain iki3, active compounds read low 0.96 | S. cerevisiae deletion strains, locus YLR418C, strain cdc73, active compounds read low 0.857 | S. cerevisiae deletion strains, locus YML016C, strain PPZ1, active compounds read low 0.998 | S. cerevisiae deletion strains, locus YNL128W, strain TEP1, active compounds read low 0.937 | S. cerevisiae deletion strains, locus YNL153C, strain GIM3, active compounds read low 0.892 | S. cerevisiae deletion strains, locus YNR049C, strain mso1, active compounds read low 0.947 | S. cerevisiae deletion strains, locus YOL006C, strain TOP1, active compounds read low 0.971 | S. cerevisiae deletion strains, locus YOL012C, strain htz1 0.487 | S. cerevisiae deletion strains, locus YOR061W, strain CKA2, active compounds read low 0.912 | S. cerevisiae deletion strains, locus YOR316C, strain cot1, active compounds read low 0.942 | S. cerevisiae deletion strains, locus YPL106C, strain sse1, active compounds read low 0.879
